In PubChem BioAssay (NCI):
The panel holds about 79,000 compounds, 15% with a hit somewhere; the sample as a whole holds those more often. A number with no mark means an inactive call. Activity calls are given as the source filed them. No stated cut-off is given here; in the data, active means growth inhibition above about 70%; inactive means the rest.

Key:
[1] = NCI Yeast Anticancer Drug Screen. Data for the rad50 strain (AID 155);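 further: 0% = growth of vehicle-only cultures of the same strain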; details: S. cerevisiae rad50 strain growth inhibition, hits give high values
Outline: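 Relative growth inhibition (compound vs vehicle) was measured in yeast with a defined repair-gene alteration.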

[2] = NCI Yeast Anticancer Drug Screen. Data for the mec2-1 strain (AID 157); details: S. cerevisiae mec2-1 strain, hits give high values
Outline: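 Compounds were applied to mec2-1 yeast cells. Their growth was then compared with that of vehicle-treated cultures to give growth inhibition.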

[3] = NCI Yeast Anticancer Drug Screen. Data for the sgs1 mgt1 strain (AID 161);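 further: 0% = growth of cultures given vehicle only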; details: S. cerevisiae sgs1 mgt1 strain, hits give high values
Outline: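 Yeast cells carrying a defined DNA-repair defect were exposed to test compounds. Growth inhibition was measured relative to vehicle-treated controls.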

[4] = NCI Yeast Anticancer Drug Screen. Data for the cln2 rad14 strain (AID 165);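 further: 0% = growth equal to vehicle treated cultures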; details: S. cerevisiae cln2 rad14 strain, hits give high values
Outline: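 Strain: cln2 rad14 yeast, altered in cell cycle control and DNA damage repair. Read-out: growth inhibition vs vehicle.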

[5] = NCI Yeast Anticancer Drug Screen. Data for the bub3 strain (AID 167); details: S. cerevisiae bub3 mutant strain, hits give high values
Outline: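 Screening used yeast with an engineered genetic alteration affecting cell cycle control. Compound-exposed cultures were compared with vehicle cultures, and reduced growth was taken as inhibition.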

[6] = NCI Yeast Anticancer Drug Screen. Data for the mlh1 rad18 strain (AID 175); details: S. cerevisiae mlh1 rad18 strain growth inhibition, hits give high values
Outline: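 A repair-deficient yeast strain is exposed to test compound, and growth is scored relative to vehicle-treated controls.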

[7] = at 5.0 µM (retest, dose inferred, filed as 0.5)
[8] = at 50.0 µM (retest, dose inferred, filed as 5.0)

SMILES | growth inhibition [1, 7] [%] | growth inhibition [1, 8] | growth inhibition ([1]; at 50.0 µM) | growth inhibition [2, 7] [%] | growth inhibition [2, 8] | growth inhibition ([2]; at 50.0 µM) | growth inhibition [3, 7] [%] | growth inhibition [3, 8] | growth inhibition ([3]; at 50.0 µM) | growth inhibition [4, 7] [%] | growth inhibition [4, 8] | growth inhibition ([4]; at 50.0 µM) | growth inhibition [5, 7] [%] | growth inhibition [5, 8] | growth inhibition ([5]; at 50.0 µM) | growth inhibition [6, 7] [%] | growth inhibition [6, 8] | growth inhibition ([6]; at 50.0 µM)
O=C1NC(=S)S/C1=C\c1cc(Cl)ccc1O | 4 | -7% | 2.85% | -4 | -6% | 15.7% | -1 | 4% | 60.5% | -7 | -18% | -22.4% | -7 | -14% | -4.2% | -5 | -6% | 3.05%
CC1=CC(=O)C=C(Br)C1=O | 18 | 99% (active) | 98.8% (active) | 12 | 99% (active) | 99.5% (active) | 6 | 95% (active) | 99.3% (active) | 2 | 41% | 87.7% (active) | 11 | 99% (active) | 99.2% (active) | 13 | 99% (active) | 99.2% (active)
CCOC(=O)C(=Cc1ccc(OC)cc1)C(=O)OCC | 0 | 62% | 39.6% | -1 | 70% (active) | 52.4% | -3 | 65% | 55.6% | 1 | 57% | 5.95% | 18 | 86% (active) | 68.8% | -1 | 77% (active) | 66.5%
Cc1ccc(NC(=S)SCc2ccc3c(c2)OCO3)cc1Br | 46 | 96% (active) | 89.8% (active) | 29 | 98% (active) | 91.8% (active) | 55 | 98% (active) | 91.9% (active) | 52 | 98% (active) | 88.5% (active) | 58 | 99% (active) | 91% (active) | 36 | 97% (active) | 89.8% (active)
CCN(CC)CCC(=O)c1ccc(Oc2ccc(C)cc2)cc1 | 13 | 71% (active) | 29.9% | 6 | 36% | 40.2% | 24 | 75% (active) | 58% | 15 | 93% (active) | 24.9% | 18 | 89% (active) | 67% | 22 | 81% (active) | 53.1%
O=S(=O)(Nc1ccc2c3c(cccc13)C=C2)c1ccccc1 | -1 | 98% (active) | 64.5% | -4 | 94% (active) | 75.2% (active) | -7 | 97% (active) | 79.8% (active) | -9 | 96% (active) | 61.3% | -1 | 98% (active) | 63.4% | -2 | 97% (active) | 92.3% (active)
CC(=O)OC(OC(C)=O)c1ccc2ccc3cccc4ccc1c2c34 | 16 | 89% (active) | 63.4% | -1 | 78% (active) | 45.8% | -16 | 84% (active) | 61% | 3 | 78% (active) | 45.2% | -17 | 85% (active) | 69% | -3 | 89% (active) | 71.7% (active)
NC1CCCCC1N.O=C([O-])c1ccc(N=Nc2cccc([N+](=O)[O-])c2)cc1O.O=C([O-])c1ccc(N=Nc2cccc([N+](=O)[O-])c2)cc1O.[Pt+4] | 15 | 23% | -2.95% | 18 | 36% | -2.45% | -20 | 36% | 3% | -8 | 20% | -18.6% | 28 | 45% | -19.4% | 25 | 34% | 6.8%
CC(C)C(=O)c1ccc2ccccc2c1O | -1 | 1% | 21.4% | 2 | -1% | -9.8% | -13 | -8% | 4.35% | 3 | 0% | 12.2% | 5 | 6% | 0.5% | -1 | 1% | 1.05%
Cc1cc(=O)oc2c3c(ccc12)OC(c1ccc(Br)cc1)CC3=O (stereo not given) | 28 | 24% | 6.65% | 15 | 12% | -7.8% | 19 | 20% | 6.8% | 11 | 27% | -12.8% | 24 | 23% | -3% | 22 | 15% | -6.6%
CCc1cccc(CC)c1N=Nc1c(N)nc(N)[nH]c1=O | -11 | -6% | -4.8% | -23 | -9% | -32% | -11 | 6% | 39.8% | 0 | 2% | -21% | -2 | -3% | -19.8% | 8 | -30% | -11.7%
CC(=O)Oc1ccc(Cl)cc1Cc1cc(Cl)ccc1OC(C)=O | 17 | 85% (active) | 94.2% (active) | -1 | 93% (active) | 90.7% (active) | 7 | 83% (active) | 94.5% (active) | -4 | 94% (active) | 89.2% (active) | -3 | 88% (active) | 94.5% (active) | 2 | 94% (active) | 95.2% (active)
O=c1[nH]c2ccccc2c2cccc(F)c12 | 12 | 89% (active) | 94.2% (active) | 10 | 76% (active) | 71.3% (active) | 13 | 88% (active) | 94.8% (active) | 4 | 68% | 69.5% | -8 | 78% (active) | 91.8% (active) | 7 | 81% (active) | 86.7% (active)
O=C1/C(=C\c2ccccc2)CCC/C1=C\O | -139 | -89% | 39.9% | -46 | -40% | 46.5% | -50 | -44% | 6.4% | -56 | -56% | 33.9% | -64 | -68% | 20% | -112 | -92% | 58.2%
CN(c1ccccc1)c1c2c(oc(=O)c1Cl)-c1ccccc1SC2 | 16 | 45% | 86% (active) | 12 | 8% | 46.2% | 13 | 40% | 62.4% | 7 | 32% | 10.9% | 0 | 85% (active) | 93.5% (active) | 7 | 96% (active) | 55%
CCOC(=O)c1cc2c(nc1NCc1ccc(OC)c(OC)c1)/C(=C/c1ccccc1)CCCC2 | 38 | 94% (active) | 90.2% (active) | 17 | 93% (active) | 88.8% (active) | 47 | 94% (active) | 91.8% (active) | 28 | 84% (active) | 80.2% (active) | 49 | 94% (active) | 92.5% (active) | 58 | 92% (active) | 90.2% (active)
Cc1ccccc1NC(=O)C1C(=O)N(c2ccccc2C)C(=O)/C1=N/O (stereo not given) | -21 | 3% | -21.4% | 3 | 4% | 2.95% | -4 | -19% | -4.55% | -6 | 6% | -26.6% | 0 | 1% | -5.25% | -1 | -2% | 3.65%
O=C1C2=C(C(=O)c3cnccc31)C1C=CC2CC1 (stereo not given) | 21 | 71% (active) | 49.1% | 17 | 69% | 31.2% | 25 | 78% (active) | 10.2% | 16 | 40% | 15.8% | 27 | 88% (active) | 59.9% | 40 | 94% (active) | 90.8% (active)
CC(C)=C1C=C2CCC3C(C)(C(=O)O)CCCC3(C)C2CC1 (stereo not given) (tested in a mixture with another compound) | -4 | 90% (active) | 72.5% (active) | -5 | 61% | 40.1% | -5 | 48% | 59.4% | -5 | 47% | 20.3% | -7 | 98% (active) | 38.8% | -1 | 76% (active) | 60.8%
C[Si](C)c1cccc(Cl)c1 | 2 | 5% | 0.25% | 0 | 4% | 0.45% | -1 | -3% | 6.9% | 8 | 6% | 13.8% | 1 | 0% | 7.55% | -29 | 1% | -0.75%
